# “And” between values parts separate entries of the source, which are not always exact repeats. Equal entries are not always repeated. Results filed as inconclusive are left out. More than one record can exist for a structure, and the calls need not agree. The source made the active and inactive calls. The calls were made as follows: active = hit-call score of the fitted dose curve at least 0.9, where 1 is the maximum; inconclusive = response in the unintended direction; inactive = score below 0.9.
# Experiments:
# [1] = target: human Matrix Metalloproteinase-2 (MMP2), MMP2 (gene 4313) (UniProt P08253); experiment: NVS_ENZ_hMMP2: NovaScreen (NVS) Enzymatic Assay for human Matrix Metalloproteinase-2 (MMP2) (AID 2283184)
# Chain of human Matrix Metalloproteinase-2 (MMP2), MMP2 (gene 4313) (P08253 whole entry, looked up): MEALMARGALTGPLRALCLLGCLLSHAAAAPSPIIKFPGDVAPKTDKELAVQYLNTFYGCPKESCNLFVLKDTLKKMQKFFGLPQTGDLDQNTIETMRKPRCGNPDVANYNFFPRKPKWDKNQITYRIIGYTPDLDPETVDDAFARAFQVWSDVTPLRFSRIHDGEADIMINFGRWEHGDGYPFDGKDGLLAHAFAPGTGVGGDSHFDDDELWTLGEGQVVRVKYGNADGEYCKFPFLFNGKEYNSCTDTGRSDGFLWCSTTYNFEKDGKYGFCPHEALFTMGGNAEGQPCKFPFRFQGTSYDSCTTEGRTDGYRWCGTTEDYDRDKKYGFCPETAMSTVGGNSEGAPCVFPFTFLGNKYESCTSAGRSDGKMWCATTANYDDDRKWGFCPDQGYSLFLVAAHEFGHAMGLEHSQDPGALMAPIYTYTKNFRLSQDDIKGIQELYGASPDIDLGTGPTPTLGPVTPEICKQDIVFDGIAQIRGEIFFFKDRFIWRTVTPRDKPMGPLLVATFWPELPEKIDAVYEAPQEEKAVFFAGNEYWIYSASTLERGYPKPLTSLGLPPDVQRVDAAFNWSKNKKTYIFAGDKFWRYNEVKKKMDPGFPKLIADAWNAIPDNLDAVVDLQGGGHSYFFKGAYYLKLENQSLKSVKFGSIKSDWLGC
# Method in brief: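 Cell-free recombinant MMP2 activity with a fluorescent substrate, read 1 h after dosing. Primary screen in duplicate at 25 uM; actives then run in concentration series; loss of signal fitted versus DMSO.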
# [2] = target: human Mitogen- and Stress-activated Protein Kinase-1 (Msk1), RPS6KA5 (gene 9252) (UniProt O75582); experiment: NVS_ENZ_hMsk1: NovaScreen (NVS) Enzymatic Assay for human Mitogen- and Stress-activated Protein Kinase-1 (Msk1) (AID 2283187)
# Chain of human Mitogen- and Stress-activated Protein Kinase-1 (Msk1), RPS6KA5 (gene 9252) (O75582 whole entry, looked up): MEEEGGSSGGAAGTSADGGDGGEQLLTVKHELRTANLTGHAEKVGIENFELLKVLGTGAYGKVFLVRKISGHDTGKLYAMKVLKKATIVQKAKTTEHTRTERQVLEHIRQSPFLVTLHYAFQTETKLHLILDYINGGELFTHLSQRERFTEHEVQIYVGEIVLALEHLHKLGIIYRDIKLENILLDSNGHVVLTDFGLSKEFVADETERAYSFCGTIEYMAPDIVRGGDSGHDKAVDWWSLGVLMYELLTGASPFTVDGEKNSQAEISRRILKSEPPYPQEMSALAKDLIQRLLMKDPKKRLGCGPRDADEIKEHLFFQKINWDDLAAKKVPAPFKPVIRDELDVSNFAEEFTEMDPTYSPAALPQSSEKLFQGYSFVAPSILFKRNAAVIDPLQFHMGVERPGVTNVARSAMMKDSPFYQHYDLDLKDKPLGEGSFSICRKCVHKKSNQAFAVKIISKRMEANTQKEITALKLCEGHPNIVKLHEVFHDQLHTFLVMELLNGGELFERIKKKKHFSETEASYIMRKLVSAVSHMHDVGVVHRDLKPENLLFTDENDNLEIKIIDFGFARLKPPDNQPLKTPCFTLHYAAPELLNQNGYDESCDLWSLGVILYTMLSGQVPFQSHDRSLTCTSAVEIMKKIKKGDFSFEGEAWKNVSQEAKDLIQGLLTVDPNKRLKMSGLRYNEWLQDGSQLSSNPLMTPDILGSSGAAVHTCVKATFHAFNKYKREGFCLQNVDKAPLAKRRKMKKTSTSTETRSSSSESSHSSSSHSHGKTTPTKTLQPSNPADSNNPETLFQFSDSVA
# Description: NVS_ENZ_hMsk1 is a biochemical, single-readout assay that uses extracted gene-proteins in a cell-free assay. Measurements were taken 1 hour after chemical dosing in a 384-well plate.NVS_ENZ_hMsk1 is one of one assay component(s) measured or calculated from the NVS_ENZ_hMsk1 assay. It is designed to make measurements of enzyme activity, a form of enzyme reporter, as detected with fluorescence intensity signals by Fluorescence and electrophoretic mobility shift technology.Data from the assay component NVS_ENZ_hMsk1 was analyzed into 1 assay endpoint. This assay endpoint, NVS_ENZ_hMsk1, was analyzed in the positive analysis fitting direction relative to DMSO as the negative control and baseline of activity. Using a type of enzyme reporter, loss-of-signal activity can be used to understand changes in the enzymatic activity as they relate to the gene RPS6KA5. Furthermore, this assay endpoint can be referred to as a primary readout, because this assay has produced multiple assay endpoints where this one serves a enzymatic activity function. To generalize the intended target to other relatable targets, this assay endpoint is annotated to the kinase intended target family, where the subfamily is serine/threonine kinase.
# Binding assays used specific radioligands (tritiated, iodinated) with non-radioactive competitive displacement ligands in agonist or antagonist protocols (as indicated) and various reference compounds and inhibitors to titrate specific binding to receptors and transporters. Most enzyme assays (CYPs, kinases, phosphatases, proteases, HDACs) used recombinant protein and specific substrates (fluorescence mostly, some colorimetric and radioactive) and inhibitors, followed by a biochemical separation of substrate and product. All assays for the biochemical HTS were initially run in duplicate at a single concentration (10 uM for CYP450 assays and 25 uM for all others). […]
# [3] = target: human Phosphodiesterase 4A1 (PDE4A1), PDE4A (gene 5141) (UniProt P27815); experiment: NVS_ENZ_hPDE4A1: NovaScreen (NVS) Enzymatic Assay for human Phosphodiesterase 4A1 (PDE4A1) (AID 2283191)
# Chain of human Phosphodiesterase 4A1 (PDE4A1), PDE4A (gene 5141) (P27815 whole entry, looked up): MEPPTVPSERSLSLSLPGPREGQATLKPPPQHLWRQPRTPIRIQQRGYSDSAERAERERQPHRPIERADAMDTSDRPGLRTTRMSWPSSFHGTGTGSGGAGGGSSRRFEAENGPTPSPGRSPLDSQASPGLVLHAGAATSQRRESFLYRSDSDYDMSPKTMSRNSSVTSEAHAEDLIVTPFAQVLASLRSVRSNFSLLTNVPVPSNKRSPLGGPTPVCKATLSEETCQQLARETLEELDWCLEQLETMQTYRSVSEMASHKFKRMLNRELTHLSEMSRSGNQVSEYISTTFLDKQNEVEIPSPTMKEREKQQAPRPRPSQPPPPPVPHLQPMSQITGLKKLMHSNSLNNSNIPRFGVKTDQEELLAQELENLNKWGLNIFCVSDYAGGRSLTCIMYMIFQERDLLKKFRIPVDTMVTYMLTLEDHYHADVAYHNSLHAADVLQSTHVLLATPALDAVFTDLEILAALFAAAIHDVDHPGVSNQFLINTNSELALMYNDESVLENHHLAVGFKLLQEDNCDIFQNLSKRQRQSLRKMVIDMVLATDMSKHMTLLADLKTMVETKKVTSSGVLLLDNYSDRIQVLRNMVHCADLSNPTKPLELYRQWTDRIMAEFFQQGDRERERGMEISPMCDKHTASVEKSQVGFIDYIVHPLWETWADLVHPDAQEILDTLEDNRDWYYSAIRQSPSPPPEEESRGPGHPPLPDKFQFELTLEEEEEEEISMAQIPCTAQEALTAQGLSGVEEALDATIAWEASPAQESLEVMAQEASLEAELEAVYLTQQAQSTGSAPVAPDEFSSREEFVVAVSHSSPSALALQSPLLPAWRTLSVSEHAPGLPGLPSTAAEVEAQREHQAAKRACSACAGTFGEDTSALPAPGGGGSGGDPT
# Method in brief: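 Cell-free recombinant human PDE4A1 with fluorescent substrate; product separated by electrophoretic mobility shift, 1 h. Screened at 25 uM, then up to 50 uM in concentration-response; loss of signal fitted against DMSO.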
# [4] = target: cAMP-dependent protein kinase catalytic subunit alpha (Homo sapiens) (UniProt P17612); experiment: NVS_ENZ_hPKA: NovaScreen (NVS) Enzymatic Assay for human Protein Kinase A (PKA) (AID 2283192)
# Method in brief: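 Recombinant human PKA with specific fluorescent substrate, product separated by electrophoretic mobility shift, read 1 h after dosing. Primary screen at 25 uM in duplicate; actives then run in concentration-response up to 50 uM, activity relative to DMSO.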
# [5] = target: human Matrix Metalloproteinase-9 (MMP9), MMP9 (gene 4318) (UniProt P14780); experiment: NVS_ENZ_hMMP9: NovaScreen (NVS) Enzymatic Assay for human Matrix Metalloproteinase-9 (MMP9) (AID 2283190);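 also: cell-free recombinant MMP9 protease activity read by fluorescent substrate signal; active means inhibition seen as loss of fluorescence signal versus DMSO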
# Chain of human Matrix Metalloproteinase-9 (MMP9), MMP9 (gene 4318) (P14780 whole entry, looked up): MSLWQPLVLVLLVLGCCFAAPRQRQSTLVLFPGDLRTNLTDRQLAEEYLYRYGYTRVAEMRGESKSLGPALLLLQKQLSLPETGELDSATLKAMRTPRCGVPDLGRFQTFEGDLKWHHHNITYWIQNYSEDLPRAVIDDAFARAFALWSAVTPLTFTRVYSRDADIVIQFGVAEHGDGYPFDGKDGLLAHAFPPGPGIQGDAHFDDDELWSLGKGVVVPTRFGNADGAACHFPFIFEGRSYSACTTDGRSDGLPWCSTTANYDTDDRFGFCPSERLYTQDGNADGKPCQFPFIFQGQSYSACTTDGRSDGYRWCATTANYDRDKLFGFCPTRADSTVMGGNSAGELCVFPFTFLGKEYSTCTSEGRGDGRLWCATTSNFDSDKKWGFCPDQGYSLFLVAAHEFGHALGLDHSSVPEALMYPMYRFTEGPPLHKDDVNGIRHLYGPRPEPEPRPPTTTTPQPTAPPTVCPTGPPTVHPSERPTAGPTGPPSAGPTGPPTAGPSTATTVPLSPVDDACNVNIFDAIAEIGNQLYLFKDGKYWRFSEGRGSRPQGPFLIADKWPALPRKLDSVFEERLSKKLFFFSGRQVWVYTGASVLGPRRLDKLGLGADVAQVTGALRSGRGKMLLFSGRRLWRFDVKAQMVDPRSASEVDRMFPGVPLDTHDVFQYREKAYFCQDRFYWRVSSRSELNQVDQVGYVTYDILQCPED
# Method in brief: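 Inhibition was scored as loss of fluorescence signal against DMSO controls. The recombinant protease was exposed to chemicals for 1 hour before reading; initial testing used 25 uM in duplicate.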
# [6] = target: human Matrix Metalloproteinase-7 (MMP7), MMP7 (gene 4316) (UniProt P09237); experiment: NVS_ENZ_hMMP7: NovaScreen (NVS) Enzymatic Assay for human Matrix Metalloproteinase-7 (MMP7) (AID 2283183)
# Chain of human Matrix Metalloproteinase-7 (MMP7), MMP7 (gene 4316) (P09237 whole entry, looked up): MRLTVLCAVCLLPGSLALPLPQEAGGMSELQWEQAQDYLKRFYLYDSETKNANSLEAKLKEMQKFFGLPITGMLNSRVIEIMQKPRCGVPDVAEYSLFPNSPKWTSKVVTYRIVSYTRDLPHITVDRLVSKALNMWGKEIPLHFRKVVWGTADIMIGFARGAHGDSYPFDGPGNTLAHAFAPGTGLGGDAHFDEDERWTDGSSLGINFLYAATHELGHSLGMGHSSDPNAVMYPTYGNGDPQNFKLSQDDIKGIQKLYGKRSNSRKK
# Method in brief: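 Cell-free fluorescence enzymatic assay read 1 h after compound addition, activity loss analyzed against DMSO. Primary duplicate testing at 25 uM; compounds meeting threshold rerun in singleton concentration-response up to 50 uM.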
# [7] = target: human p21 Activated Kinase 4 (PAK4), PAK4 (gene 10298) (UniProt O96013); experiment: NVS_ENZ_hPAK4: NovaScreen (NVS) Enzymatic Assay for human p21 Activated Kinase 4 (PAK4) (AID 2283189)
# Chain of human p21 Activated Kinase 4 (PAK4), PAK4 (gene 10298) (O96013 whole entry, looked up): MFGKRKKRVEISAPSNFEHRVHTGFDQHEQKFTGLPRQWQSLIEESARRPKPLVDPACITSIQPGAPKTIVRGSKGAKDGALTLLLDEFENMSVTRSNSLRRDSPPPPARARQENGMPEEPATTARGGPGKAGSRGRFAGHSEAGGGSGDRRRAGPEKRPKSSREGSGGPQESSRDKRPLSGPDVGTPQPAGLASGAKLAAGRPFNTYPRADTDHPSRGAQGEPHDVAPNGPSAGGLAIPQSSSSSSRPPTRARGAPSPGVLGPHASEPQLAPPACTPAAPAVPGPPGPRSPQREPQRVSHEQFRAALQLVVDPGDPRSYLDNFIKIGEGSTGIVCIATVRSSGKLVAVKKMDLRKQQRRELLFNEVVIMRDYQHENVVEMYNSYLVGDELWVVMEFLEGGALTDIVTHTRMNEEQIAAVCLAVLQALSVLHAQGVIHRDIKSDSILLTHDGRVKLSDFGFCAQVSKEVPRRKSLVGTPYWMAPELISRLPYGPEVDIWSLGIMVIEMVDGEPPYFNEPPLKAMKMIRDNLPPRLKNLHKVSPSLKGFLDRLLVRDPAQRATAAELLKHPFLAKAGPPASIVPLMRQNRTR
# Method in brief: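 Cell-free recombinant human PAK4 activity assay; fluorescent substrate and product separated by electrophoretic mobility shift, read 1 h after dosing. Initially tested in duplicate at 25 uM, relative to DMSO baseline.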
# [8] = target: human Phosphodiesterase 5 (PDE5), PDE5A (gene 8654) (UniProt O76074); experiment: NVS_ENZ_hPDE5: NovaScreen (NVS) Enzymatic Assay for human Phosphodiesterase 5 (PDE5) (AID 2283194)
# Method in brief: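 Recombinant human PDE5 with specific substrate, read 1 h after dosing by fluorescence with electrophoretic mobility-shift separation of substrate and product. Initial single-concentration duplicate screen at 25 uM, actives followed in concentration series; loss of activity versus DMSO.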
# [9] = target: human NIMA (Never In Mitosis Gene A)-Related Kinase 2 (NEK2), NEK2 (gene 4751) (UniProt P51955); experiment: NVS_ENZ_hNEK2: NovaScreen (NVS) Enzymatic Assay for human NIMA (Never In Mitosis Gene A)-Related Kinase 2 (NEK2) (AID 2283188)
# Chain of human NIMA (Never In Mitosis Gene A)-Related Kinase 2 (NEK2), NEK2 (gene 4751) (P51955 whole entry, looked up): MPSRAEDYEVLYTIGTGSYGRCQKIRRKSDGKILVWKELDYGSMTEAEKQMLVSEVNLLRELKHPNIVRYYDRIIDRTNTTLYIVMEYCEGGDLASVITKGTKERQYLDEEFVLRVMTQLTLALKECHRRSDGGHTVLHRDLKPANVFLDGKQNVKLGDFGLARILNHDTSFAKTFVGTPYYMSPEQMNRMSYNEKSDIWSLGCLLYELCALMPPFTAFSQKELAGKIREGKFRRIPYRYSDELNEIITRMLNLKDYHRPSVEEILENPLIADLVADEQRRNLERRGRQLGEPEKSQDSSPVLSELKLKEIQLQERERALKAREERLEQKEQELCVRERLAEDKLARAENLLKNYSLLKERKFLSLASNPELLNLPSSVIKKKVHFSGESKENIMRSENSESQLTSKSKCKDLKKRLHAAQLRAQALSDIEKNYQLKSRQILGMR
# Method in brief: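 Cell-free NEK2 enzyme activity after 1 h exposure, read by fluorescence with electrophoretic mobility shift separating substrate and product. Primary screen in duplicate at 25 uM; actives then run as concentration series. Loss of signal versus DMSO scored.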
# [10] = target: human Matrix Metalloproteinase-3 (MMP3), MMP3 (gene 4314) (UniProt P08254); experiment: NVS_ENZ_hMMP3: NovaScreen (NVS) Enzymatic Assay for human Matrix Metalloproteinase-3 (MMP3) (AID 2283185)
# Chain of human Matrix Metalloproteinase-3 (MMP3), MMP3 (gene 4314) (P08254 whole entry, looked up): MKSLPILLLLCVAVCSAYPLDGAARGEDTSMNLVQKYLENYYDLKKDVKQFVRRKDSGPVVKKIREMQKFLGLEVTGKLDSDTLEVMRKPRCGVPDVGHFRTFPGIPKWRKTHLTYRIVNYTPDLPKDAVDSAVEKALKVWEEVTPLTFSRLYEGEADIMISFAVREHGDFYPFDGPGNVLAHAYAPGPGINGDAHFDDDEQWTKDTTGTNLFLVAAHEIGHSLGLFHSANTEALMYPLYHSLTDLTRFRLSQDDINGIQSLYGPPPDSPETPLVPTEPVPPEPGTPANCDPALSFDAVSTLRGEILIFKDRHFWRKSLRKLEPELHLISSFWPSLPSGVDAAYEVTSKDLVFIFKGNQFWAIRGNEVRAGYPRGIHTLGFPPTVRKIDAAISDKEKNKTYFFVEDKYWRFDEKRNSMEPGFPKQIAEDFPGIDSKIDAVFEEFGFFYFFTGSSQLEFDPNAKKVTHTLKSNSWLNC
# Method in brief: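 Cell-free recombinant human MMP3 activity, fluorescence intensity read 1 h after dosing. Primary screen duplicate at 25 uM, actives retested in concentration series; loss of signal vs DMSO baseline.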
compound,measurement,setting,value
CCC(C)(C)C(=O)OC1=C(c2ccc(Cl)cc2Cl)C(=O)OC12CCCCC2,outcome,[1],inactive
COC(=O)c1ccccc1S(=O)(=O)NC(=O)N(C)c1nc(C)nc(OC)n1,outcome,[2],inactive
same,AC50,[3],25 µM (active)
same,outcome,[4],inactive
CN1CSC(=S)N(C)C1,outcome,[5],inactive
Oc1cc(Cl)ccc1Oc1ccc(Cl)cc1Cl,AC50,[6],13 µM (active)
same,outcome,[6],inactive
same,outcome,[1],inactive
same,outcome,[7],inactive
same,outcome,[5],inactive
same,outcome,[8],inactive
CC[C@H](C)[C@H]1O[C@]2(C=C[C@@H]1C)C[C@@H]1C[C@@H](C/C=C(\C)[C@@H](O[C@H]3C[C@H](OC)[C@@H](O[C@H]4C[C@H](OC)[C@@H](O)[C@H](C)O4)[C@H](C)O3)[C@@H](C)/C=C/C=C3\CO[C@@H]4[C@H](O)C(C)=C[C@@H](C(=O)O1)[C@]34O)O2 (tested in a mixture with another compound),AC50,[5],5.22 µM (active)
CCCN(CCOc1c(Cl)cc(Cl)cc1Cl)C(=O)n1ccnc1,AC50,[3],7.79 µM (active)
same,AC50,[8],9.58 µM (active)
COP(=S)(OC)Oc1ccc([N+](=O)[O-])cc1,outcome,[3],inactive
CC1(C)C(C=C(Cl)Cl)C1C(=O)OC(C#N)c1ccc(F)c(Oc2ccccc2)c1 (stereo unspecified),outcome,[9],inactive
COc1nn(CSP(=S)(OC)OC)c(=O)s1,AC50,[3],9.55 µM (active)
O=S(=O)(O)C(F)(F)C(F)(F)C(F)(F)C(F)(F)C(F)(F)C(F)(F)C(F)(F)C(F)(F)F,AC50,[6],1.73 µM (active)
same,outcome,[1],inactive
same,AC50,[10],22.6 µM (active) [middle of 4 runs]
same,AC50,[2],24.1 µM (active)
same,AC50,[7],25 µM (active)
same,outcome,[5],inactive
same,AC50,[3],5.35 µM (active)
same,AC50,[4],36.3 µM (active) and 47.7 µM (active)
same,AC50,[8],25 µM (active) and 21.9 µM (active)
CC(C)(C)C(O)C(Oc1ccc(Cl)cc1)n1cncn1 (stereo unspecified),outcome,[3],inactive
same,outcome,[8],inactive
CCOc1nc(NC)nc(NC(=O)NS(=O)(=O)c2ccccc2C(=O)OC)n1,AC50,[3],14.8 µM (active)
O=C(O)C(F)(F)C(F)(F)C(F)(F)C(F)(F)C(F)(F)C(F)(F)C(F)(F)F,outcome,[2],inactive
same,outcome,[5],inactive
same,outcome,[4],inactive
CNC(=O)CSP(=S)(OC)OC,outcome,[5],inactive
N#Cc1c(Cl)c(Cl)c(Cl)c(C#N)c1Cl,outcome,[6],inactive
same,outcome,[9],inactive
same,AC50,[8],31.8 µM (active)
Oc1ccc(Cl)cc1Cc1ccccc1,AC50,[6],6.41 µM (active)
same,outcome,[5],inactive
same,outcome,[3],inactive
same,outcome,[8],inactive
Cc1[nH]c(=O)n(C(C)(C)C)c(=O)c1Cl,AC50,[8],9.17 µM (active)

# Source: PubChem BioAssay (EPA / NIEHS)
